# SKKanGAS inh: S. pyogenes SKKanGAS growth inhibitors in kanamycin, primary screen, streptokinase expression inhibitor project, SKKanGAS strain, BacTiter-Glo luminescence. 6 h. inhibition, % at 7.5 µM. 300,000 tested, 1.3% active;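 active = mean replicate score, as percent of positive control median, at least 50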;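 note: strain carries kanamycin resistance gene driven by streptokinase promoter and grows in 40 µg/ml kanamycin; loss of luminescence reflects streptokinase promoter inhibition or plain growth inhibition; 0% = median of DMSO wells and 100% = positive control at its reference dose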
# tim10-1 inh: growth inhibitors of tim10-1 mutant yeast, primary screen, luminescence, uHTS | S. cerevisiae tim10-1 ts strain growth, BacTiter-Glo, 24 h | inhibition, % at 20 µM | 330,000 tested, 2.2% active | AID 463190, 2010;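 active = inhibition of at least 40%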;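 note: mutant grown at 25 °C; 0% = DMSO wells with yeast and 100% = wells holding no yeast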
# NALP3 yeast inh: NALP3 inflammasome inhibitors in reconstituted yeast, primary screen, luminescence, uHTS; 330,000 tested, 0.39% active; Yeast reconstituted NLRP3/ASC/caspase-1, beta-gal luminescence, 24 h; inhibition, % at 10 µM;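 active = inhibition of 50% or more; inactive = inhibition below 50%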;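 note: plate controls were induced DMSO wells for no effect and uninduced yeast grown without galactose for full effect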
# tim23-1 inh: growth inhibitors of tim23-1 mutant yeast, primary screen, luminescence, uHTS. AID 463212, 2010. S. cerevisiae tim23-1 growth, BacTiter-Glo luminescence, 24 h. 330,000 tested, 1.3% active. inhibition, % at 20 µM;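 active = growth inhibition of the mutant yeast at or above 50%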;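 note: temperature-sensitive mutant grown at 25 °C; plate controls were DMSO-treated mutant yeast for no effect and medium wells lacking yeast for full effect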
# PfHsp90 set2: growth inhibition of PfHsp90-expressing yeast, primary screen, antimalarial PfHsp90 inhibitor project, S. cerevisiae, BacTiter-Glo luminescence, single point, set 2. inhibition, % at 9.4 µM. AID 504621, 2011. BacTiter-Glo ATP, 48 h; yeast lacking PDR1 and PDR3 efflux regulators. 310,000 tested, 0.32% active;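 active = every replicate shows inhibition above about 80%, whatever the replicate mean, limit read from the data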;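 note: 0% = DMSO neutral controls and 100% = 20 µM radicicol positive controls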
# TIM10 inh: growth inhibitors of isogenic TIM10 control yeast, primary screen, counter-screen for tim10-1 yeast inhibitor project, luminescence, uHTS; S. cerevisiae TIM10 strain growth, BacTiter-Glo luminescence, 24 h; inhibition, % at 10 µM; 330,000 tested, 1.4% active; AID 463195, 2010;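 active = inhibition of 40% or more at the single tested concentration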;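 note: wild-type TIM10 isogenic control strain grown at permissive 25 °C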
# tim10-1 conf: growth inhibitors of tim10-1 mutant yeast, confirmation, single concentration, luminescence, S. cerevisiae. shares compounds with tim10-1 inh. S. cerevisiae tim10-1 ts strain growth, BacTiter-Glo, 24 h. inhibition, % at 20 µM. 7,400 tested, 56% active;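 active = inhibition of yeast growth at or above a set limit in either of two repeat tests at 20 µM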;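 note: tim10-1 mutant grown at permissive 25 °C to find synthetic lethal compounds; 0% = DMSO yeast wells and 100% = medium wells without yeast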
# TIM10 conf: growth inhibitors of wild-type TIM10 yeast, confirmation, counter-screen for tim10-1 synthetic lethality project, single concentration, luminescence, S. cerevisiae. shares compounds with TIM10 inh. S. cerevisiae tim10 strain growth, BacTiter-Glo luminescence, 24 h. inhibition, % at 10 µM. 4,600 tested, 63% active. AID 463215, 2010;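 active = inhibition of yeast growth at or above a set limit in either of two replicates at 10 µM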;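 note: this counterscreen used the strain with wild-type TIM10; 0% = yeast with DMSO and 100% = medium wells lacking yeast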
# An asterisk follows results filed as active; x = no result given. Hits are enriched below; roughly 4.5% of the tested compounds scored in any of these assays.
SMILES,SKKanGAS inh,tim10-1 inh,NALP3 yeast inh,tim23-1 inh,PfHsp90 set2,TIM10 inh,tim10-1 conf,TIM10 conf
N/C(=N\OC(=O)N1CCOCC1)c1ccc(Br)cc1,6,60*,19,37,-4,50*,61*,41*
COc1ccccc1-c1oc2ccccc2c1C#CCO,x,7,-18,7,-23,4,x,x
CCc1cc2ccc(C)cc2nc1SCC(=O)NNC(=O)c1ccco1,-2,40*,6,12,-14,42*,20,15
Cc1ccc(CN(C)C(=O)CN2C(=O)NC3(CCCc4ccccc43)C2=O)c(C)c1 (centres undefined),x,7,9,15,1,0,x,x
O=C1NC(=O)N(Cc2ccccc2)CC1Br (centres undefined),x,x,x,x,-70,x,x,x
Cc1ccc(O)c(C(=O)/C=C/c2ccc3c(c2)OCCO3)c1,-8,55*,23,41,15,59*,54*,50*
O=C(c1ccccc1Nc1ccc(SC(F)F)cc1)N1CCCCCC1,13,44*,18,38,23,51*,34*,33*
COc1cc([N+](=O)[O-])ccc1NC(=O)CN1CCN(C(=O)c2ccco2)CC1,-1,6,-10,9,-29,6,x,x
CCCCn1c(CCC)nc([N+](=O)[O-])c1Sc1ccc(Cl)cn1,-4,44*,1,47,-22,49*,40*,42*
CCCCc1ccc(NC(=S)N2CCCC(C)C2)cc1 (centres undefined),-12,43*,22,36,12,45*,29,31*
O=C(C1CCC1)N1CCc2cc(S(=O)(=O)N3CCN(c4ccccn4)CC3)ccc21,3,69*,20,-11,0,56*,69*,-25
Cc1ccc(C(=O)NNC(=S)NC(=O)COc2ccccc2)cc1,33,-12,14,-28,-4,-1,x,x
COc1cccc(N(CC(=O)Nc2ccccc2C(=O)N2CCCC2)S(C)(=O)=O)c1,-4,-3,13,-6,-28,6,x,x
COc1ccc(Cn2c(O)c(C=Nc3ccc(O)cc3)c3ccccc3c2=O)cc1,20,30,27,30,-20,34,x,x
O=C(NNC1=C(C(=O)C(F)(F)F)CCC1)c1ccc(Cl)cc1,101*,53*,12,50,122*,41*,-16,40*
O=C(NCCN1C(=O)S/C(=C\c2ccccc2Cl)C1=O)C1=COCCO1,-16,33,19,24,10,27,x,x
Cc1c(NC(=S)NC(=O)c2cc3ccccc3o2)cccc1C(=O)O,43,-23,6,-11,-13,-6,x,x
CC(=O)N1c2ccc(S(=O)(=O)NCC3CCC(C(=O)NC4CCCCC4C)CC3)cc2CC1C (centres undefined),3,21,24,4,7,11,x,x
O=C(C1CCC1)N1CCc2cc(S(=O)(=O)N3CCCCC3)ccc21,-2,29,25,19,3,9,x,x
COc1ccccc1CNCC(=O)Nc1ccc(N(C)C)cc1,-6,14,20,1,0,0,x,x
COc1ccc2c(c1)S/C(=C\C(=O)c1ccncc1)N2C,-3,54*,19,41,75,82*,73*,85*
Cc1nc([N+](=O)[O-])c(N2CCN(Cc3ccccc3)CC2)n1Cc1ccccc1,-2,26,25,3,-4,4,x,x
CN(C)CCCn1c2c(c(SCC(=O)Nc3ccc4c(c3)OCO4)nc1=O)CCC2,-7,6,6,0,5,5,x,x
O=C1CC(c2ccc3c(c2)OCCO3)Oc2ccc([N+](=O)[O-])cc21 (centres undefined),5,42*,9,47,-14,45*,39*,54*
Cc1nn(C)c(C(=O)NC(=S)Nc2ccc([N+](=O)[O-])cc2)c1Cl,11,52*,21,50,6,41*,40*,28
SMILES,SKKanGAS inh,tim10-1 inh,NALP3 yeast inh,tim23-1 inh,PfHsp90 set2,TIM10 inh,tim10-1 conf,TIM10 conf
CCOc1ccc2nc3ccc4[nH]onc4c3c2c1,2,42*,1,40,13,48*,53*,53*
O=Cc1cc(-c2ccccc2)[nH]c1-c1ccccc1,-1,3,23,8,9,-2,x,x
CCOc1cnn(-c2cc(Oc3ccc(C)cc3)ncn2)c(=O)c1Cl,-1,16,26,17,26,14,x,x
O=C(CN1CCN(C(=O)c2ccco2)CC1)Nc1ccc(F)cc1F,0,16,0,19,12,7,x,x
CC(=O)Oc1ccc(/C=C2/SC(=S)N(Cc3ccccc3)C2=O)cc1,20,-18,15,4,5,19,x,x
Nc1c(C(=O)c2ccc(Br)s2)oc2ccccc12,7,47*,-17,31,6,43*,35*,42*
CCN(C(=O)COC(=O)/C(=C/c1ccccc1)n1nnnc1C)C1CCCCC1,-7,42*,20,46,4,41*,38*,45*
Cc1nc([N+](=O)[O-])c(Br)n1CC(=O)c1ccc(Br)cc1,-10,48*,19,40,x,40,35*,40*
CCS(=O)(=O)c1nc(S(=O)(=O)c2ccc(Cl)cc2)c(N2CCN(C)CC2)s1,-2,-15,0,-1,-75,4,x,x
CCC(=O)Nc1ccc(N2CCCCC2)c(C(=O)Nc2ccccc2C)c1,18,41*,13,36,6,40*,22,38*
CCc1ccc(NC(=O)c2noc(C(C)C)c2[N+](=O)[O-])cc1,-3,52*,-12,42,-27,46*,44*,33*
NC(=O)c1ccccc1NC(=O)c1ccc2c(c1)OCO2,5,1,23,8,21,10,x,x
